Test [1] addresses Tyrosine-protein kinase Yes (Homo sapiens) (UniProt P07947). Briefly: qHTS for small molecule inhibitors of Yes1 kinase: Primary Screen (AID 686947). Also: potency is read from the fitted curve at half-maximal effect; nearly all actives have a fitted effect of over 60% in size. The note with it: Yes1 kinase biochemical qHTS inhibition. The procedure, abridged:
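ADP-Glo luminescence readout; final 4 nM Yes1, 0.1 mM ATP, 0.3 mg/mL poly(E4Y), Tris pH 7.5, MgCl2, DTT, Brij-35. 20 min compound preincubation, 60 min reaction at RT. Normalized to DMSO wells with and without enzyme.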
For orientation: In qHTS, concentration-response curves come from the screen itself.

A short description of test [2]: qHTS for small molecule inhibitors of Yes1 kinase: Counter Assay (AID 686950).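 Also: no kinase present so only ADP-Glo detection of a fixed ADP amount is tested; luminescence from ADP-Glo reporting ADP in a fixed ATP and ADP mixture; 0% = DMSO wells with ATP plus ADP and -100% = ATP-only wells without ADP.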 The procedure, abridged: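 Luminescence read-out from ADP-Glo quantifies a fixed ADP amount (0.02 mM ADP with 0.08 mM ATP) after 60 min at room temperature; signal is normalized between DMSO wells with ATP/ADP and with 0.1 mM ATP alone.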
The nature of test [3]: qHTS profiling of the MIPE4 collection as inhibitors of Plasmodium falciparum (3D7) proliferation (AID 743344; call rule not given here;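 also: scaled between DMSO vehicle wells and 0.29 µM artemisinin as full inhibition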). To be noted: P. falciparum 3D7 in erythrocytes, SYBR Green DNA fluorescence, 72 h; at 5.51 µM (top of the series) unless noted. The procedure, abridged: (§1)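 Erythrocytes infected with P. falciparum (0.3% parasitemia, 2.5% hematocrit) incubated with compounds 72 h at 37 C, 5% CO2. Lysis with saponin/Triton buffer containing SYBR Green I, overnight at room temperature in the dark; DNA fluorescence (485/535 nm) normalised to 0.29 uM artemisinin and DMSO.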

Test [4] in a line: qHTS profiling of the MIPE4 collection as inhibitors of Plasmodium falciparum (DD2) proliferation (AID 743345; call rule not given here). The note with it: P. falciparum Dd2 in erythrocytes, SYBR Green DNA, 72 h; at 5.51 µM (top of the series) unless noted. The procedure, abridged: as §1
The nature of test [5]: qHTS profiling of the MIPE4 collection as inhibitors of Plasmodium falciparum (DD2) proliferation (Rep 2) (AID 743346; call rule not given here). To be noted: P. falciparum Dd2 in erythrocytes, SYBR Green DNA, 72 h; at 5.51 µM (top of the series) unless noted. The procedure, abridged:
as §1

A short description of test [6]: qHTS profiling of the MIPE4 collection as inhibitors of Plasmodium falciparum (HB3) proliferation (AID 743347; call rule not given here;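 also: plate controls were DMSO vehicle wells for no effect and artemisinin wells for full effect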). The note with it: P. falciparum HB3 in erythrocytes, SYBR Green DNA, 72 h; at 5.51 µM (top of the series) unless noted. In short, it runs like this:
as §1

The target in test [7] is Flap endonuclease 1 (Homo sapiens) (UniProt P39748). Briefly: qHTS Assay for the Inhibitors of FEN1: Confirmatory Assay for Cherry-picked Compounds (AID 720498). Also: potency is read from the fitted curve at half-maximal effect; nearly all actives have a fitted effect of over 60% in size. The note with it: FEN1 flap cleavage, TAMRA/BHQ2 fluorogenic DNA substrate. In short, it runs like this: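 FEN1 at 10 nM was preincubated with compound for 15 min at room temperature, then 50 nM (final) double-flap DNA substrate was added. TAMRA fluorescence released from the BHQ-2-quenched flap was read at 0 and 15 min (ex 525/em 598 nm).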
Flap endonuclease 1 (Homo sapiens), sequence (P39748 whole entry, looked up): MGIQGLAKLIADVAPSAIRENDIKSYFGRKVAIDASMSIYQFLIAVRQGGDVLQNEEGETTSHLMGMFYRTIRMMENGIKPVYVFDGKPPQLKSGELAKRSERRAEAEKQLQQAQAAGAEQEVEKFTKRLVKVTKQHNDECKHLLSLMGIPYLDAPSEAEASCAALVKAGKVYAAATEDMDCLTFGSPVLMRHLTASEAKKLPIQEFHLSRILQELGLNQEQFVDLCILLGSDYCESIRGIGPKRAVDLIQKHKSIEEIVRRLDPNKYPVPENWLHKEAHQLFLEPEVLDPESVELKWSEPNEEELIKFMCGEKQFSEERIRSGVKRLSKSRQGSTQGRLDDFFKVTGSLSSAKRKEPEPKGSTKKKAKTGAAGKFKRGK

Test [8] deals with DNA polymerase eta (Homo sapiens) (UniProt Q9Y253). Briefly: qHTS for Inhibitors of Polymerase Eta: Confirmatory Assay for Cherry-picked Compounds (AID 720502). Also: potency is read from the fitted curve at half-maximal effect. To be noted: Pol eta primer extension, TAMRA/BHQ fluorescence, 10 min. In short, it runs like this:
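Pol eta 10 nM; substrate 50 nM final (unlabeled primer, TAMRA reporter, BHQ-2 template); preincub. 15 min RT; reads t=0 and t=10 min at ex525/em598.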

Test [9] has as its target Tumor susceptibility gene 101 protein (Homo sapiens) (UniProt Q99816). Briefly: qHTS Assay for Iinhibitors of HIV-1 Budding by Blocking the Interaction of PTAP/TSG101: Hit Validation (AID 651600). Also: nearly all actives have a fitted effect of over 70% in size. Also: potency is read from the fitted curve at half-maximal effect. In short, it runs like this: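 FITC-PTAP peptide (50 nM final) binding to Tsg101 binding domain (10 uM final) was measured by polarization after 20 min at r.t. with compounds, in 10 mM HEPES pH 7.5 buffer with 0.15 M NaCl and 0.01% Tween 20.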

In test [10] the target is Bifunctional 3'-5' exonuclease/ATP-dependent helicase WRN (Homo sapiens) (UniProt Q14191). Briefly: qHTS for Inhibitors of WRN Helicase: Confirmatory Assay for Cherry-picked Compounds. (AID 720497). Also: nearly all actives have a fitted effect of over 65% in size. In short, it runs like this:
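Kinetic fluorescence helicase read-out (525 nm excitation, 598 nm emission) on a forked duplex substrate at 100 nM with 2 mM ATP. Enzyme: 20 nM WRN, exposed to compound for 15 min at room temperature. Responses normalized to buffer-only and positive-control wells.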

Test [11] is described as follows: qHTS for Inhibitors of WRN Helicase: Thiazole Orange DNA Binding Counterscreen (AID 720499).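 Also: drop in dye fluorescence marks compound binding to DNA; % is scaled to controls: 0 for no effect and ±100 for the full control effect; nearly all actives have a fitted effect of over 60% in size.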 In short, it runs like this: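 Readout: ThO fluorescence, ex 480 nm/em 530 nm. Mix: 50 nM unlabeled DNA, 100 nM ThO. Compounds pintooled in, 15 min RT before reading.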
Test [12] deals with RecQ-like DNA helicase BLM (Homo sapiens) (UniProt P54132). Nature of the test: qHTS for Inhibitors of WRN Helicase: BLM Helicase Counterscreen for WRN Inhibitors (AID 720503).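 Also: plate controls were DMSO vehicle for no effect and enzyme-free control wells for full effect; nearly all actives have a fitted effect of over 60% in size.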 The procedure, abridged: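 1 nM BLM, Tris pH 8.0/NaCl/MgCl2/DTT/Tween-20; cpd preinc 15 min RT; start w/ 100 nM DNA + 2 mM ATP final; fluorescence (ex 525/em 598) two reads 15 min apart; normalized to enzyme-free and DMSO controls.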
RecQ-like DNA helicase BLM (Homo sapiens), sequence (P54132 whole entry, looked up): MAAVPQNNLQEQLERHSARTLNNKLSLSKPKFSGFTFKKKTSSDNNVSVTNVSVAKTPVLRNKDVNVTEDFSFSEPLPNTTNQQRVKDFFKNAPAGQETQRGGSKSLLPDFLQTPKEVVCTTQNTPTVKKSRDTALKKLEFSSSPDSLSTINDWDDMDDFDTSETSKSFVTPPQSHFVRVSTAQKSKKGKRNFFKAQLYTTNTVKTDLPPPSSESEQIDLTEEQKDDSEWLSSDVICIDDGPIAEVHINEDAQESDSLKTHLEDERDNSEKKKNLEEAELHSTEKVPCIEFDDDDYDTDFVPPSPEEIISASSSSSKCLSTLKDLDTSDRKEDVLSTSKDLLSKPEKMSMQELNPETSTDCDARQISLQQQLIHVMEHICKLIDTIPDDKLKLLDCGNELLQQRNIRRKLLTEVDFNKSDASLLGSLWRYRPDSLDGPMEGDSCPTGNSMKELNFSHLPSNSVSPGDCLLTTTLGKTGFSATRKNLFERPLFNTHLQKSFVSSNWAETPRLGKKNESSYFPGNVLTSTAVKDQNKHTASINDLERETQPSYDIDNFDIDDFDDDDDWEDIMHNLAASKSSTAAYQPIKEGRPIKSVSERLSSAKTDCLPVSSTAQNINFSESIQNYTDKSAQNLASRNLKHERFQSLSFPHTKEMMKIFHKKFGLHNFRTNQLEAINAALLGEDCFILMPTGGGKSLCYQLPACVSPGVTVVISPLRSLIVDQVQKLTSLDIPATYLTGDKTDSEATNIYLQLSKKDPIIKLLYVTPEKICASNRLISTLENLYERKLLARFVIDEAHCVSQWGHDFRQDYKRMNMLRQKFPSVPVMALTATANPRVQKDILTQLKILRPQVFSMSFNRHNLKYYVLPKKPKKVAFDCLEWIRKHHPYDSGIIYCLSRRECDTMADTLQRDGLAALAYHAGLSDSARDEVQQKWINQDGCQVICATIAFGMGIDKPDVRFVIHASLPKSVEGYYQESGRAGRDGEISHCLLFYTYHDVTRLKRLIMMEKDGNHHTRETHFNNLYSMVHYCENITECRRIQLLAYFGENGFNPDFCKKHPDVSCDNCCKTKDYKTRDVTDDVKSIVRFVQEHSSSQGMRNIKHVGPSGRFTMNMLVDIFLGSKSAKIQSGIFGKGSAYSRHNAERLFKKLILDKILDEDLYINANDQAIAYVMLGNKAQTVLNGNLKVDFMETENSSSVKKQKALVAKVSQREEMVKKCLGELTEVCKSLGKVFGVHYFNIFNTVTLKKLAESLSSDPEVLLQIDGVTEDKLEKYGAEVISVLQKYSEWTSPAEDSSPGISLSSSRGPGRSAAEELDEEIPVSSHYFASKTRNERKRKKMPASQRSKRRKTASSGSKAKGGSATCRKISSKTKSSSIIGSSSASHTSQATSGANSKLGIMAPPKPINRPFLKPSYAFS

Test [13] concerns the target Cytochrome P450 2C9 (Homo sapiens) (UniProt P11712). Nature of the test: qHTS Assay for Inhibitors and Substrates of Cytochrome P450 2C9 (AID 883). Also: nearly all actives have a fitted effect of over 60% in size. Also: potency is read from the fitted curve at half-maximal effect. The procedure, abridged: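 Inhibition of CYP2C9 is scored as loss of luminescence, with 57uM sulphaphenazole defining 100% inhibition. Substrate Luciferin-H is used at 100uM, equal to its KM; enzyme at 10nM in 25mM KPO4, 60 min at 37C with NADPH regeneration.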

Test [14] is described as follows: qHTS Assay for Identifying Gametocytocidal Compounds (AID 743244). Also: potency is read from the fitted curve at half-maximal effect.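 As to max response: % is scaled to controls: 0 for no effect and ±100 for the full control effect; actives lower the fluorescent signal which means gametocytes are killed.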 To be noted: P. falciparum 3D7 stage III-V gametocytes, alamarBlue, 72 h; max response: stronger effect = lower value. The procedure, abridged:
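Late gametocytes (III–V), P. falciparum 3D7; 72 h drug, then 24 h alamarBlue; resazurin reduction read by fluorescence.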

A short description of test [15]: qHTS assay for small molecule agonists of the antioxidant response element (ARE) signaling pathway measured by Nrf2-dependant transcriptional activity (AID 720636; active = well fitted curve in the direction sought with a large enough effect in the repeat runs; an effect the other way counts as inactive or inconclusive;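 also: HepG2 cells with an ARE-driven luciferase reporter; % of control where 0% means no effect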). In short, it runs like this:
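First, ARE-luc HepG2 cells attached for 6 hr at 37 C in 1% dialyzed FBS medium. Next, compound or DMSO was added and incubated 16 hr. Finally, ONE-Glo reagent was added and luminescence measured after 30 min.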

Test [16] in a line: qHTS assay for small molecule agonists of the antioxidant response element (ARE) signaling pathway measured by Nrf2-dependant transcriptional activity - cell viability counter screen (AID 720653; active = well fitted curve in the direction sought with a large enough effect in the repeat runs; an effect the other way counts as inactive or inconclusive; also: potency is read from the fitted curve at half-maximal effect). The note with it: ARE-bla HepG2 viability, CellTiter-Glo ATP luminescence, 16 h; max response: stronger effect = lower value. The procedure, abridged:
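Cytotoxicity counter screen: intracellular ATP quantified by CellTiter-Glo luminescence in the same ARE-bla HepG2 plates, after 16 h compound exposure and a 2 h beta-lactamase substrate step.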

Test [17] is described as follows: qHTS profiling for inhibitors of Plasmodium falciparum (3D7) proliferation (AID 743322).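 Also: infected erythrocytes exposed to compound for 72 h before lysis; 100% = DMSO vehicle wells and 0% = 0.29 µM artemisinin.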 To be noted: P. falciparum 3D7 proliferation; at 28.7 µM (top of the series) unless noted. In short, it runs like this:
as §1

Test [18] can be described thus: qHTS profiling for inhibitors of Plasmodium falciparum (DD2) proliferation (AID 743323; call rule not given here). The note with it: lower = more inhibition; at 28.7 µM (top of the series) unless noted. In short, it runs like this: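 1536-well qHTS; infected RBCs 0.3% parasitemia/2.5% Hct final; cpd 72 h 37 C 5% CO2; lysis buffer + SYBR Green I, o/n RT dark; FI 485/535; norm. to 0.29 uM artemisinin and DMSO, plate-stack corrected.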

Test [19] in a line: qHTS profiling for inhibitors of Plasmodium falciparum (HB3) proliferation (AID 743324).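 Also: 100% = DMSO vehicle wells and 0% = artemisinin-treated control wells.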 The note with it: Plasmodium falciparum HB3 blood-stage proliferation; at 28.7 µM (top of the series) unless noted. In short, it runs like this: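 P. falciparum HB3 grown in erythrocytes (0.3% parasitemia, 2.5% hematocrit final) with compound for 72 h at 37 C, 5% CO2. Parasite DNA detected by SYBR Green after saponin/triton lysis overnight; normalized to 0.29 uM artemisinin and DMSO.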

Records with an inconclusive call do not appear. The list shows a part of the results. Active and inactive are the calls of the source. Unless noted, calls follow the shape of the dose curve; as a rule, active = well fitted curve in the direction sought with a large enough effect; inconclusive = small, poorly fitted or top-dose-only effect, or another doubt; inactive = no such curve, though single readings can be large; an effect the other way counts as inactive or inconclusive.

Tumor susceptibility gene 101 protein (Homo sapiens), sequence (Q99816 whole entry, looked up, the tested form may be a part): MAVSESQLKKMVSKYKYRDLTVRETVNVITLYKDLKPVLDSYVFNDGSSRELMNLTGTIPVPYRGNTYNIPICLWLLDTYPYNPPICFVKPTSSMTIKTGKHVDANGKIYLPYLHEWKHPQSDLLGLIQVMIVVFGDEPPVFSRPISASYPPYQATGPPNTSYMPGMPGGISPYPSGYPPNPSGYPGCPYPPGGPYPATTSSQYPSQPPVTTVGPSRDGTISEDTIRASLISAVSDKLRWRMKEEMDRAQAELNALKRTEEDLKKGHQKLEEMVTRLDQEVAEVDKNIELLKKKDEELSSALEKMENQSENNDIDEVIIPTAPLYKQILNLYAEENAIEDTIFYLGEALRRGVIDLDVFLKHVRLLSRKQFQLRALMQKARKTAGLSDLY
Cytochrome P450 2C9 (Homo sapiens), sequence (P11712 whole entry, looked up): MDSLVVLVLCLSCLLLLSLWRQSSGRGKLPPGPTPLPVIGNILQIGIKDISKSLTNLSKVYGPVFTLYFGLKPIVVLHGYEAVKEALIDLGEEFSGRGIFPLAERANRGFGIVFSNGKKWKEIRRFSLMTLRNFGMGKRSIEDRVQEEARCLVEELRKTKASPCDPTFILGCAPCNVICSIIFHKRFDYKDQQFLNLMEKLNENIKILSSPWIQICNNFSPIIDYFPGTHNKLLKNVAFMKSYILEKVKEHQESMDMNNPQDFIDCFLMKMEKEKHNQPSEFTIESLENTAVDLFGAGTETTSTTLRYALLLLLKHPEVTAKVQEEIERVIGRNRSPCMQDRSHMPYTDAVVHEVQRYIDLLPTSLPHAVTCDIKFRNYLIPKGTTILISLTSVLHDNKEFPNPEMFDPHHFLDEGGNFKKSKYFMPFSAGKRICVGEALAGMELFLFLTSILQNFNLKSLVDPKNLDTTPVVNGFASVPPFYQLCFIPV
Tyrosine-protein kinase Yes (Homo sapiens), sequence (P07947 whole entry, looked up): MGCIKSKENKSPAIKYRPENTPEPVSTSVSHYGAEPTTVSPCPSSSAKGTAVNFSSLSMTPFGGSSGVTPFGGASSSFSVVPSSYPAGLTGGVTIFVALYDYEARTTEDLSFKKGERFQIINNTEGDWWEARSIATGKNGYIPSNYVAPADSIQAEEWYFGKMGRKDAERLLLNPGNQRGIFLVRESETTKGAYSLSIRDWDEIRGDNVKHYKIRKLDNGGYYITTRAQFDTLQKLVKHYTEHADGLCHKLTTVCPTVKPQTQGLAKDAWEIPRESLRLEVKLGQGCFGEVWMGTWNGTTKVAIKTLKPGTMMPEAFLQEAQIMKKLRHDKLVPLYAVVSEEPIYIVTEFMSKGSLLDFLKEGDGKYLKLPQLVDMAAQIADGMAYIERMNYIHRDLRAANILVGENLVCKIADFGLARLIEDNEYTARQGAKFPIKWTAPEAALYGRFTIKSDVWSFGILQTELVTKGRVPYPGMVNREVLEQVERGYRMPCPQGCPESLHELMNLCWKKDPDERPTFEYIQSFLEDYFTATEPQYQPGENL
Bifunctional 3'-5' exonuclease/ATP-dependent helicase WRN (Homo sapiens), sequence (Q14191 whole entry, looked up): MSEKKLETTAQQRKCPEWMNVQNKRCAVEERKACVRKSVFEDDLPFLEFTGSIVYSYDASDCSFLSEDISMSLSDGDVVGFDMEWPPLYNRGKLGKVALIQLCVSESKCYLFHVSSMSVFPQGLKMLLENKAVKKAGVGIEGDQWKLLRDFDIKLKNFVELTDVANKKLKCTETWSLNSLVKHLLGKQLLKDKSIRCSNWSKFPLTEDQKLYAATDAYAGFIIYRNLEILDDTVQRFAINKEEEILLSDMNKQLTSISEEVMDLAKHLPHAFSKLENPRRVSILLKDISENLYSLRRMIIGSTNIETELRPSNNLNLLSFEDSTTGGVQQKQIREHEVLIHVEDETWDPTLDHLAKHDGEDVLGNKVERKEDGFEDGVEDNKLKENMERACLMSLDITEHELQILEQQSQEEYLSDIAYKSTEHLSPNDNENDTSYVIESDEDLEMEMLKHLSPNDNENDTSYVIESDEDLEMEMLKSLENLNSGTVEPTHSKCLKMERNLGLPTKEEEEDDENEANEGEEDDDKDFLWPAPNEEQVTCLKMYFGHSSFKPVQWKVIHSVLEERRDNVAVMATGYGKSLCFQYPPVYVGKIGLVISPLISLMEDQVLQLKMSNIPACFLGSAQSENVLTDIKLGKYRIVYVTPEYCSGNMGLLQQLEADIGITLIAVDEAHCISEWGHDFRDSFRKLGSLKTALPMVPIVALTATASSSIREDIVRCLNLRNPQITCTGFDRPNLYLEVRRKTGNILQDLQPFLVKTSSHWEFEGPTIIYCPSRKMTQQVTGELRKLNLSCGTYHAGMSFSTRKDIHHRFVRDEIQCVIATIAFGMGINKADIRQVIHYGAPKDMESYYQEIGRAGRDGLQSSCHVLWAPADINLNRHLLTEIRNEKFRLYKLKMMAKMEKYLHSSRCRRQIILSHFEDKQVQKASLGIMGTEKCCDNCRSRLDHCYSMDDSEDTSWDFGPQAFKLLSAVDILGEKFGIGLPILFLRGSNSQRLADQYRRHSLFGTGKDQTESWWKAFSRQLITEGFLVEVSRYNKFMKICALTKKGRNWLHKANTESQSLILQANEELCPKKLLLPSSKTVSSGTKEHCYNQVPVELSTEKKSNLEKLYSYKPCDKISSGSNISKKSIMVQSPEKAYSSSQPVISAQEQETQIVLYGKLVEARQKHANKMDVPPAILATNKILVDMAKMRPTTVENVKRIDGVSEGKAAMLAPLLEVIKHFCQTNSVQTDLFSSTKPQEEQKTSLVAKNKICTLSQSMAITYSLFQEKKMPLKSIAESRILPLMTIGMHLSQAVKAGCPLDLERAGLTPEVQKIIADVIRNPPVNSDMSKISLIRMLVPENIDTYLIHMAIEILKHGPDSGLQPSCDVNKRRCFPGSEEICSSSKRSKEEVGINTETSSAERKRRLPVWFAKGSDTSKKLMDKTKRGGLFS

Consider `COc1cc(O)c2c(c1)/C=C/C[C@H](O)[C@H](O)C(=O)/C=C\C[C@H](C)OC2=O`, for which the Potency in test [1] was 2440 nM (active). Regarding `CNC(=O)Oc1cc(C)c(C=Cc2cncc(C(=O)NC)c2)c(C)c1`, the Potency in [1] was 654 nM (active). Also, the compound was classed as inactive in test [2]. On to `CC(C)(N)CNC(=O)CC1CCC2(CC1)OOC1(O2)C2CC3CC(C2)CC1C3` (stereo not drawn), for which the parasite growth, % of DMSO control in test [3] was 4.69% [at 28.5 µM]. Also, the parasite growth remaining, % of DMSO control (lower = more inhibition) in [4] worked out at 6.94% [at 28.5 µM]. Moreover, the parasite growth, % of control (lower = inhibition) in test [5] was 27.3% [at 28.5 µM]. Also, the growth, % of control in test [6] worked out at 5.72% [at 28.5 µM]. `COc1cccc(N2C(=O)NC(=O)/C(=C\c3ccc([N+](=O)[O-])s3)C2=O)c1`: the Potency was 8490 nM (active) in test [7] and 37900 nM (active) in [8]. For the compound `CCOC(=O)c1c(/N=C/c2c(O)n(-c3ccccc3F)c(=S)[nH]c2=O)sc2c1CCCC2`, the Potency in test [9] was 16300 nM (active).

For `O=C(O)COc1ccccc1/C=C1\C(=O)NC(=O)N(CCC2=CCCCC2)C1=O`, the call in test [10], in test [11] and in test [12] was inactive. In the case of `CN(C)CCC(=O)[C@@]1(O)CC[C@H]2[C@H]3CC=C4C[C@@H](O)CC[C@]4(C)[C@H]3CC[C@]21C`, in test [13], the Potency was 2510 nM (active).

For `CC[C@@H](C(=O)[C@@H](C)[C@@H](O)[C@H](C)[C@@H]1O[C@@H]([C@@H](CC)C(=O)O)CC[C@@H]1C)[C@H]1O[C@]2(C=C[C@@H](O)[C@]3(CC[C@@](C)([C@H]4CC[C@](O)(CC)[C@H](C)O4)O3)O2)[C@H](C)C[C@@H]1C`, the Potency in [14] is 235 nM (active). On to `C[C@@H]1[C@H](O)[C@@H](C)/C=C/C=C/CC/C=C/C=C/C=C/C=C/[C@H](O[C@H]2O[C@@H](C)[C@H](O)[C@@H](N)[C@H]2O)CC2O[C@](O)(C[C@@H](O)[C@H](O)CC[C@@H](O)C[C@@H](O)C[C@@H](O)CC(=O)O[C@H]1C)C[C@H](O)[C@H]2C(=O)O`, for which the max response in test [14] is -9.77% (inactive). Turning to `COC12CC[C@@]3(C[C@@H]1C(C)(O)C(C)(C)C)[C@H]1Cc4ccc(O)c5c4[C@@]3(CCN1CC1CC1)[C@H]2O5` (stereo partly drawn), the Potency in test [14] was 31600 nM (active). On to `CC/C(=C(\c1ccc(O)cc1)c1ccc(OCCN(C)C)cc1)c1ccccc1`, for which the Potency result in test [15] was “inactive”. In test [16], the Potency was 25100 nM (active). Turning to `COC(C(=O)C(O)C(C)O)C1Cc2cc3cc(OC4CC(OC5CC(O)C(O)C(C)O5)C(O)C(C)O4)c(C)c(O)c3c(O)c2C(=O)C1OC1CC(OC2CC(OC3CC(C)(O)C(O)C(C)O3)C(O)C(C)O2)C(O)C(C)O1` (stereo not drawn), the Potency in test [14] is 1120 nM (active).

Take `COC(=O)C1(O)CC2OC1(C)n1c3ccccc3c3c4c(c5c6ccccc6n2c5c31)C(=O)NC4` (stereo not drawn): the parasite growth, % of DMSO control in test [3] amounted to 4.95%. Further, in [4], the parasite growth remaining, % of DMSO control (lower = more inhibition) turned out to be 7.86%. Further, the parasite growth, % of control (lower = inhibition) in test [5] turned out to be 21.3%. In test [6], this compound returned a growth, % of control of 4.75%. `N#CCN1CCN(c2ccc(C(F)(F)F)cc2)CC1`: in [9], the Potency entry was “inactive”. In the case of `C[C@H]1[C@@H](OC(=O)CCC(=O)O)O[C@@H]2OC3(C)CC[C@H]4[C@H](C)CC[C@@H]1[C@@]24OO3`, the Potency in test [14] was 66.2 nM (active). As for `C=Cc1c(C)c2cc3nc(cc4[nH]c(cc5nc(cc1[nH]2)C(C)=C5CCC(=O)OC)c(CCC(=O)O)c4C)[C@@]1(C)C3=CC=C(C(=O)OC)[C@H]1C(=O)OC`, in test [14], the Potency is 894 nM (active). With `C[C@H]1[C@@H](CCC(=O)Nc2ccc(F)cc2)O[C@@H]2O[C@]3(C)CC[C@@H]4[C@H](C)CC[C@@H]1[C@@]24OO3`, the remaining parasite growth % (stronger effect = lower value) in test [17] was -0.086%. In addition, in test [18], the activity, percent of control came to 0.199%. This compound also came in with a remaining proliferation (% of control), lower = more inhibition in [19] of 0.121%. In the case of `CN1Cc2c(c(C#N)c(N)n(C)c2=S)CC1(C)C`, the Potency in test [9] was 32600 nM (active). Same read-out and setting: the entry for `Cc1cc(N2CCCC2)ccc1C=C(C#N)C#N` is “inactive”. Turning to `C[C@@]12CC[C@@H]3c4ccc(O)cc4CC[C@H]3[C@H]1CC[C@H]2O`, in [13], the Potency result is “inactive”.

The record behind these values is PubChem BioAssay (NCATS).
